# Screening results deposited in PubChem BioAssay by several laboratories.
# Anthrax LF prot: Bacillus anthracis LF protease inhibitors, primary screen, biochemical, multiplex microsphere, MLPCN library; AID 588501, 2011; 360,000 tested, 0.12% active; Lethal factor (Bacillus anthracis), P15917; inhibition, % at 10 µM; multiplex microsphere protease cleavage assay; note: plate controls were buffer without enzyme for full effect and enzyme alone for no effect
# MazEF act: activators of E. coli MazEF toxin-antitoxin RNase, primary screen, biochemical, fluorescence, uHTS; activation, % at 20 µM; Endoribonuclease toxin MazF (Escherichia coli (strain K12)), P0AE70; 350,000 tested, 0.32% active; FAM/BHQ RNA-DNA oligo cleavage fluorescence, 5 h; in the data active = activation above about 50%
# Vc quorum ag: inducers of Vibrio cholerae quorum light production without autoinducers, primary screen, BH1578 luxS cqsA deficient, single point | activation, % at 18.7 µM | AID 588436, 2011 | V. cholerae BH1578 lux reporter, luminescence, 6 h | 350,000 tested, 0.16% active; in the data active = activation mostly above about 9.7%, no sharp cut-off; inconclusive = no clear call, values can overlap the other calls; inactive = mostly below about 3.7%
# Bead autofluor: compound fluorescence in toxin protease inhibitor counterscreen | compound autofluorescence counterscreen, microsphere flow cytometry; active compounds read high | fluorescence intensity (test concentration not listed) | 360,000 tested, 3.1% active; in the data active = fluorescence intensity above about 16000; inconclusive = no clear call, values can overlap the other calls
# BoNT A protease: BoNT/A light chain protease inhibitors, primary screen, biochemical, flow cytometry, MLPCN library; inhibition, % at 10 µM; AID 588499, 2011; 360,000 tested, 0.17% active; Botulinum neurotoxin type A light chain protease (Clostridium botulinum A str. ATCC 3502); multiplex microsphere protease substrate cleavage; note: plate controls were buffer without enzyme for full effect and enzyme alone for no effect
# BoNT-F LC inh: BoNT/F light chain protease inhibitors, primary screen, biochemical, flow cytometry, MLPCN library | inhibition, % at 10 µM | Multiplex microsphere protease cleavage assay | AID 588497, 2011 | 360,000 tested, 0.22% active; in the data active = inhibition above about 35%, passing the limit was not always enough; inconclusive = no clear call, values can overlap the other calls; note: plate controls were buffer without enzyme for full effect and enzyme alone for no effect
# Starred values were filed as active, the others as inactive; i = inactive; ? = inconclusive; . = no result shown; + = active, no number. The list is not random: actives were taken first. Their share in the collection is about 3.9%. Cut-off read from the data, not from the text of the source, unless noted: active = inhibition above about 30%; inconclusive = no clear call, values can overlap the other calls; inactive = below that.
SMILES,Anthrax LF prot,MazEF act,Vc quorum ag,Bead autofluor,BoNT A protease,BoNT-F LC inh
CS(=O)(=O)NCc1ccc(C(=O)NCCOc2ccccc2)cc1,-18,-2,0,17640*,17,21
Cn1cccc1/C=C1\Cc2ccccc2C1=O,0,-12,-4,4221,1,2
Cc1cccc(-n2nnnc2SCC(=O)NCC2CCCO2)c1 (centres undefined),-5,-17,-1,3878,0,-1
COc1ccc(CNC(=O)C(C#N)c2nc3ccccc3nc2N2CCCC2)cc1 (centres undefined),3,+,0,2682,1,-4
O=C1C(=O)N(c2ccc(O)cc2)C(c2ccccc2[N+](=O)[O-])/C1=C(\O)c1ccccc1 (centres undefined),-2,8,0,4973,-1,-4
CC1(C)CC(=O)C(C=NCCN2CCN(CCc3ccccc3)CC2)=C(O)C1,0,-6,0,20820*,-3,-3
CSc1ccccc1NC(=O)CSCc1ccc(Br)cc1,-3,-4,-2,16464*,-1,-1
CS(=O)(=O)NCCCNc1ccc(Cl)cc1[N+](=O)[O-],1,9,-3,22714*,1,1
C=CCNC(=S)N1CCC(C(=O)c2ccc(F)cc2)CC1,6,5,i,3910,-1,15
CC(=O)Nc1ccc(N2CCCCC2)cc1,-3,6,i,7093,0,-12
CCOC(=O)c1cc2c(C)n(-c3ccc(OCC)cc3)c(C)c2cc(C(=O)OCC)c1=O,0,7,0,2422,2,-3
CCCN(CCC)C(=O)CC(c1ccccc1)c1cc(Br)ccc1O (centres undefined),-1,-7,i,22655*,4,2
CCn1c(SCC(=O)NCc2ccco2)nnc1-c1cccs1,-7,-2,-3,19582*,?,6
COc1ccc(-c2nnc3sc(COc4ccc(C)cc4)nn23)cc1,-6,30,1,4619,1,?
CCOc1cc(NC(=S)N2CCC(C(N)=O)CC2)c(C(=O)OC)cc1OCC,-2,8,i,3347,-1,-5
O=C(NCc1ccccc1)c1ccccc1C(=O)c1ncc[nH]1,1,-2,0,2017,0,1
CNC(=O)C1Cc2c(-c3ccc(Cl)cc3)ccnc2O1 (centres undefined),-2,.,-1,3603,0,0
CC(C)CC(=O)NC(C)C(c1cccs1)N1CCOCC1 (centres undefined),0,3,i,3901,1,-3
CC1CCCN(CC(O)COC(c2ccccc2)c2ccccc2)C1 (centres undefined),-6,14,i,4130,0,-1
CCOc1ccc(OCc2cccc(C(=O)O)c2)cc1,-1,1,i,22901*,2,2
COc1cccc(OC)c1C(=O)NC(C)C12CC3CC(CC(C3)C1)C2 (centres undefined),4,-9,i,3724,1,35*
O=C1/C(=C/c2cccnc2)Oc2cc(OS(=O)(=O)c3ccc(Cl)cc3)ccc21,2,14,-4,21029*,4,6
O=C(NCc1cccs1)c1ccccc1C(=O)NCc1cccs1,1,7,i,23472*,?,-5
Nc1nnnn1/N=C/C=C/c1ccccc1,4,-1,i,4198,1,-1
COc1cccc(NC(=O)c2cccc(C(=O)Nc3cccc(OC)c3)n2)c1,2,1,i,6169,0,3
SMILES,Anthrax LF prot,MazEF act,Vc quorum ag,Bead autofluor,BoNT A protease,BoNT-F LC inh
O=CNCCCc1nc2ccccc2n1Cc1ccccc1,-3,-1,i,16906*,-1,1
CN(C)c1ccc(-c2nn3c(-c4ccc(Cl)cc4)nnc3s2)cc1,.,-29,0,.,.,.
COc1cc(/C=C(/C#N)C(=O)NCCc2c[nH]c3ccccc23)ccc1OCc1ccccc1F,1,27,1,23745*,-1,-1
Cc1noc(C)c1COC(=O)C1CCN(S(=O)(=O)c2c(Cl)cccc2Cl)CC1,11,7,i,5229,7,1
CCCc1c(C)nc(N2CCN(c3ccccc3OC)CC2)[nH]c1=O,-8,-2,-1,4106,-3,-16
O=C(NC(=S)NCc1ccccc1Cl)c1cccs1,2,2,i,3383,0,-1
COc1ccccc1/C=C/C1=NC(=C\C=C/c2ccccc2)/C(=O)O1,7,-15,i,3554,29,58*
